Molecules are shown by their SMILES. About 980 (39%) of roughly 2,500 compounds were called active.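 Rule for the calls: active = mean inhibition at 5 µM reaching about 45% (limit read from the data); inactive = the rest.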 The entries come from a sample that favours actives as a whole.

The nature of this experiment: Gli-SUFU pathway antagonists, confirmation, single concentration, luciferase luminescence, Sufu-KO-LIGHT cells (AID 602428).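 Note: plate controls were DMSO-treated cells for no effect and wells lacking cells for full effect.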 The conditions noted are these: Gli luciferase reporter, at 5 µM, stronger effect = higher value.
In the case of `CCOc1cccc(=NC2CCCCC2)c2c(C)[nH]c(C)c12`, the inhibition was 86.4% (active).
